Bioassay records as filed in PubChem.
4-MU autofl: 4-MU region autofluorescence; compound autofluorescence, 340/450 nm, 4-MU equivalents; active compounds read high; max dye-equivalent concentration, M; hit rate 11% among 59,000; in the data active = max dye-equivalent concentration above about 10 nM; inconclusive = mostly about 1.1 nM to 9.6 nM
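Intrinsic fluorescence at 340/450 nm (ex/em) was read after 15 min at room temperature in pH 8.0, 100 mM Tris. Each compound concentration expressed as 4-MU-equivalent concentration from a six-point 4-MU standard series on each plate.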
A350 fluor: A350 region autofluorescence; Compound autofluorescence, 340/450 nm, Alexa 350 dye-equivalents; active compounds read high; max dye-equivalent concentration, M; hit rate 11% among 59,000; in the data active = max dye-equivalent concentration above about 10 nM; inconclusive = mostly about 1.1 nM to 9.6 nM
CRE-bla Fsk: CRE-bla signaling modulation under forskolin stimulation; AID 662; CHO CRE-bla reporter (cAMP response element driving beta-lactamase), forskolin EC10, beta-lactamase ratio; Potency, µM (series often up to 38.2 µM), for the others: at the top dose activity change, negative = inhibition, most hits filed as activators; hit rate 2.5% among 71,000; active = well fitted activation curve with a large enough effect in the signal ratio, with a control signal flat, not every such curve was filed as active; inconclusive = small, poorly fitted or top-dose-only effect, or effect the other way, or a change in a side signal; the % refers to the signal ratio; note: potency is the fitted concentration of half-maximal effect; % of control where 0% means no effect
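AC50 values, positive or negative, reflect shifts in EC10 NKH 477-induced CRE-bla reporter activity in CHO cells. Incubation lasted 3 h at 37 °C before CCF4 substrate (2 h, room temperature) and ratiometric 460/530 nm reading.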
HADH2 inhib: inhibitors of human HADH2 dehydrogenase; recombinant HADH2, NADH fluorescence, beta-hydroxybutyryl-CoA; Potency, µM (doses to about 57.1 µM), without a hit: at the highest dose activity change, negative = inhibition, most hits filed as inhibitors; hit rate 3.4% among 73,000; note: potency is the fitted concentration of half-maximal effect; % is set by controls: 0 for no effect and ±100 for the full control effect; nearly all actives have a fitted effect of over 60% in size
Target sequence (Q99714 whole entry, looked up, one chain of several): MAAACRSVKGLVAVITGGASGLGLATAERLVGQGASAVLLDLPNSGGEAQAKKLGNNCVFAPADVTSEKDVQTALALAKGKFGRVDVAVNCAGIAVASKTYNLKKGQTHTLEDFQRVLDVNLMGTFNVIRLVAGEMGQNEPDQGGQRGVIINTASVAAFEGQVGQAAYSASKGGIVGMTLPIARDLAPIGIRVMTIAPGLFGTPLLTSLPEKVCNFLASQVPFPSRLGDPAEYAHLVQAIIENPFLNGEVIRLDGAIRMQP
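E. coli-expressed His-tagged HADH2 tested at 20 nM in alkaline Tris buffer (pH 9.0); oxidation of 90 uM beta-hydroxybutyryl-CoA with 1 mM NAD+ tracked fluorimetrically for 4 min.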
AID923: qHTS Assay for Allosteric/Competitive Inhibitors of Caspase-1: Spectroscopic Profiling in AFC Spectral Region. compound fluorescence, AFC spectral region (405/520 nm). Potency, µM (series often up to 57.5 µM), for inactives: top-dose fluorescence increase, hits mostly activators. hit rate 1.1% among 75,000. AID 923, 2007; note: potency is the fitted concentration of half-maximal effect; 0% is about no effect
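Compound autofluorescence profiled at 405 nm ex/520 nm em during kinetic caspase 1 run (50 nM enzyme, 5 uM Ac-WEHD-AFC, HEPES pH 7.5, 10 mM DTT). Titration up to 57 uM; baseline from regression intercept, normalized to AFC standard curve.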
HSD17B inhib: HSD17B dehydrogenase inhibition; recombinant HSD17B10, NADH fluorescence kinetic; Potency, µM (top dose mostly 57.1 µM), for inactives: top-dose activity change, negative = inhibition, most hits filed as inhibitors; hit rate 7.6% among 75,000; AID 893;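 note: the protocol describes HADH2 (HSD17B10) and not the HSD17B4 of the title; potency is the fitted concentration of half-maximal effect; % is set by controls: 0 for no effect and ±100 for the full control effect; nearly all actives have a fitted effect of over 70% in size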
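His-tagged E. coli-expressed HADH2 at 20 nM in 100 mM Tris-HCl pH 9.0 with 0.01 % Tween-20, preincubated 15 min with compound at room temperature. Reaction with 1 mM NAD+ and 90 uM beta-hydroxybutyryl coenzyme A; NADH fluorescence (360/450 nm) read kinetically over 4 min, last minus first point.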
* hit, by the source's call; i = inactive; ? = inconclusive; nt = no result given; ! = repeats disagree; [ ] = dose if it differs, or a comment. In the library only some 14% were active in any assay of this set; here they are far more common. Unless noted, calls come from the whole dose curve; as a rule, active = well fitted curve in the direction sought with a large enough effect; inconclusive = small, poorly fitted or top-dose-only effect, or another doubt; inactive = no such curve, though single readings can be large; an effect the other way counts as inactive or inconclusive.

SMILES	4-MU autofl	A350 fluor	CRE-bla Fsk	HADH2 inhib	AID923	HSD17B inhib
CN(C)c1nc(OCCOC(=O)c2ccccc2)nc(N(C)C)n1	i	i	5.01µM*	0.7%	-1.2%	0.4%
Cc1cccn2c(=O)c3cc(C(=O)N4c5ccccc5CC4C)n(C)c3nc12 (centres undefined)	1.05e-08M*	?	?	-3.8%	2.7%	11.5%
COc1ccc(-c2nc(C#N)c(N3CCOCC3)o2)cc1OC	4.48e-08M*	5.18e-08M*	?	31.6µM*	0.6%	31.6µM*
CCCCN(CCCC)CCn1cnc2c([nH]c3ccc(OC)cc32)c1=O	nt	nt	9.3%	10.9%	-0.2%	?
CNc1nc(-c2ccccc2C)nc2ccccc12	i	i	19.7%	?	1.4%	-28.1%
NC1(C(=O)NC2(C(=O)O)CCCC2)CCCC1	i	i	1.5%[7.6 µM]	-5.2%[11.4 µM]	1.8%[11.5 µM]	4.5%[11.4 µM]
COc1cccc2cc(C(=O)N3CCc4ccccc4C3)c(=O)oc12	i	i	-0.1%	-2.3%	-0.3%	-1.2%
O=C(O)[C@@H]1[C@@H]2C[C@@H]3[C@@H](OC(=O)[C@@H]31)[C@H]2Br	i	i	-3.7%[7.6 µM]	-1.9%[11.4 µM]	1.3%[11.5 µM]	-1.9%[11.4 µM]
Cc1c(O)c(O)cc2c1oc1c3ccccc3oc(=O)c21	nt	nt	nt	nt	-0.2%	7.94µM*
Cc1nnc2sc(-c3ccc(NC(=O)c4cccnc4)cc3)nn12	3.8e-08M*	4.31e-08M*	1.0%	-29.6%	-3.1%	-6.9%
Cc1sc2ncnc(OCC(=O)NCC3CCCO3)c2c1C (centres undefined)	i	i	-1.7%	6.2%	0.8%	-5.7%
COc1ccc(OC)c(NC(=O)C2CCN(c3nc(C)cc(C)n3)CC2)c1	i	i	0.3%	2.3%	0.2%	-7.6%
O=C(Oc1ccc2c(c1)OCO2)c1cccs1	i	i	?	7.8%	-1.7%	2.5%
O=S(=O)(c1cccc(C(F)(F)F)c1)N1c2ccccc2-n2cccc2[C@H]1c1cccnc1	1.09e-08M*	1.27e-08M*	1.6%[7.6 µM]	7.5%[11.4 µM]	-1.7%[11.5 µM]	?
CCOc1ccc(NC(=O)c2ccncc2)cc1	i	i	-13.9%	4.7%	0.3%	-0.4%
CC(=O)c1cc(C)oc1C	nt	nt	0.6%	12.2%	-0.4%	-1.8%
COCC(=O)N(Cc1cc2cc(OC)ccc2[nH]c1=O)c1ccccc1OC	2.84e-07M*	3.77e-07M*	13.7%	-19.6%	-0.6%	25.1µM*
O=C(/C=C/c1ccc2c(c1)OCO2)c1cccs1	nt	nt	nt	nt	15.8%	31.6µM*
Cc1ccc(S(=O)(=O)c2n[nH]n3c2nc(=O)c2ccccc23)cc1	3.35e-07M*	2.93e-07M*	?	25.1µM*	7.5%	31.6µM*
CCCCCCC#CC1C=CC(OC(=O)OCC)C(COC(=O)OCC)O1 (centres undefined)	nt	nt	nt	-10.9%[11.4 µM]	-1.6%[11.5 µM]	-7.7%[11.4 µM]
COc1ccc(C(=O)N2CCC3(CCN(Cc4ccncc4)CC3)CC2)cc1	i	i	-3.2%	10.3%	4.2%	4.9%
c1ccc(-n2ncc3c(NCc4ccco4)ncnc32)cc1	i	i	?	-10.1%	-2.5%	31.6µM*
CC=C(/C(=C/C)c1ccc(O)cc1)c1ccc(O)cc1	i	i	-11.3%[17.1 µM]	?	-2.2%[25.7 µM]	-23.2%[25.6 µM]
CC(=O)OC1CC2C(C)(C)C(=O)C=C[C@]2(C)C2CC[C@@]3(C)C(c4ccoc4)OC(=O)C4O[C@@]43[C@]12C (some centres undefined)	nt	nt	nt	nt	0.4%	4.9%
Cc1sc2ncnc(OCC(=O)NCc3cccs3)c2c1C	?	1.01e-08M*	-6.0%	18.8%	1.6%	12.6%
CC(=O)c1cc2c(cc1NC(=O)C1CC=CCC1C(=O)O)OCO2 (centres undefined)	4.33e-08M*	3.68e-08M*	-6.7%	-4.2%	-0.6%	-9.3%
NC(N)=NCCCC(=O)O	i	i	0.0%[7.6 µM]	2.3%[11.4 µM]	0.2%[11.5 µM]	2.0%[11.4 µM]
NC(=O)c1c(NC(=O)c2cc3ccccc3o2)sc2c1CCC2	7.47e-08M*	1.05e-07M*	?	-8.2%	9.6%	31.6µM*
c1csc(C2C3=C(Nc4ncnn42)c2ccccc2OC3)c1 (centres undefined)	1.49e-07M*	2.15e-07M*	?	-27.1%	20.2%	31.6µM*
CCNc1nc(NCC)nc(Oc2ccc(OCC)nn2)n1	nt	nt	?	-5.4%[11.4 µM]	0.0%	10.7%
